Inconclusive results are not listed. Entries that show only a call come without a potency. The source made the active and inactive calls. Calls come from the whole dose curve; as a rule, active = well fitted cell-killing curve with a large enough effect in the repeat runs; inconclusive = weak or mixed curves, or effect the other way; inactive = no such curve, though single readings can be large or run the other way.
Experiment: qHTS assay to identify small molecule antagonists of the thyroid receptor (TR) signaling pathway - cell viability counter screen (AID 743064); note: nearly all actives have a fitted effect of over 50% in size
Conditions: GH3.TRE-Luc viability, CellTiter-Fluor, 24 h; series mostly up to 70.3 µM
Source text: National Center for Advancing Translational Sciences [NCATS]
NIH Chemical Genomics Center [NCGC]
U.S. Environmental Protection Agency [EPA]
National Institutes of Environmental Health Sciences [NIEHS]
National Toxicology Program [NTP]
U.S. Food and Drug Administration [FDA]
Thyroid receptor (TR), a nuclear hormone receptor, plays an important role in development, proliferation, differentiation, metabolism, brain function, and cardiovascular system. […] To profile the Tox21 10K compound library in TR signaling, a cell-based GH3-TRE-Luc assay (GH3.TRE-Luc cell line, developed by the laboratory of Dr. Albertinka J. Murk, Wageningen University) was used to measure the inhibition of TR. GH3 (rat pituitary tumor) cells stably expressing a TR activity sensor consisting of two TR response elements and a luciferase reporter gene. The cytotoxicity of the Tox21 compound library against the GH3.TRE-Luc cell line was tested in parallel by measuring the cell viability using CellTiter-Fluor assay (Promega, Madison, WI) in the same wells.
Tox21 Assay Protocol Summary:
GH3.TRE-Luc cells were dispensed at 1500 cells/4 uL/well into 1536-well white solid bottom plates using a Multidrop Combi dispenser (Thermo Fisher Scientific Inc., Waltham, MA). After the assay plates were incubated at 37 C for 4 hours, 23 nL of library compound or DMSO controls was transferred to the assay plates by a pintool station (Kalypsys, San Diego, CA), followed by addition of 1 ul of T3 (1 nM, final concentration in the wells) to stimulate TR transactivation. The assay plates were incubated at 37 C for 23.5 h, and then 1 uL of CellTiter-Fluor reagent (Promega, Madision, WI) of measuring cytotoxicity was added to each well using a Bioraptr Flying Reagent Dispenser (FRD) workstation (Beckman Coulter, Indianapolis, IN, USA). The plates were incubated at 37C and 5% CO2 for additional 30 min, and fluorescence intensity was measured by a ViewLux plate reader (PerkinElmer, Shelton, CT).
Potency is the fitted concentration of half-maximal effect.

Row | SMILES | Potency
1 | CCC(CC)C(=O)O | inactive
2 | C[C@H](CN1CCCC1)C(=O)c1ccc(C(F)(F)F)cc1 | inactive
3 | CCOc1ccc2c(c1)C(C)CC(C)(C)N2 (stereo not given) | inactive
4 | CCCCCCCCCCCCCCCCC(=O)O | inactive
5 | CC/C=C/CCO | inactive
6 | Oc1ccc(CCNCCCCCCNCCc2ccccc2)cc1O | 29.8 µM (active)
7 | CC(C)=CCC/C(C)=C/C=N/O | inactive
8 | O=P(c1ccccc1)(c1ccccc1)c1ccccc1 | inactive
9 | CNc1ccccc1 | inactive
10 | C/C(=C\C(C)CC(C)CC(C)C)C1CC(=O)OC1=O (stereo not given) | inactive
11 | Cc1cc(C)n(CO)n1 | inactive
12 | NC(=O)c1ccccc1 | inactive
13 | [O-][n+]1ccc(Cl)cc1 | inactive
14 | CCCCCCCCC(=O)OCC(C)OC(=O)CCCCCCCC (stereo not given) | inactive
15 | CCCCCCCCOCCCN | 13.7 µM (active)
16 | N#Cc1ccc(CC(=O)c2cccc(C(F)(F)F)c2)cc1 | inactive
17 | Oc1ccc(Oc2ccccc2)cc1 | 41 µM (active)
18 | CC(C)=CCCC(C)C=O (stereo not given) | inactive
19 | CCCCC(CC)COCCC#N (stereo not given) | inactive
20 | O=C(Nc1ccc2c(c1)Cc1ccccc1-2)C(F)(F)F | inactive

Row | SMILES | Potency
21 | SCCOCCOCCS | inactive
22 | c1ccc(-c2ccc(-c3ccccc3)cc2)cc1 | inactive
23 | Cc1cccc(C)c1NC(=O)CN1CCCC1 | inactive
24 | OCCc1ccncc1 | inactive
25 | CCCCCCCCCCCCSCCOCCO | inactive
26 | CC(C)(C)c1ccc(CCC=O)cc1 | inactive
27 | OCCOc1cccc(OCCO)c1 | inactive
28 | CC(O)CN (stereo not given) | inactive
29 | S=c1[nH][nH]c(=S)s1 | inactive
30 | CCCCOC(=O)C(C)Oc1ccc(Oc2ccc(C(F)(F)F)cn2)cc1 (stereo not given) | inactive
31 | CCn1nc(Cc2ccccc2)cc1C1CCN(C[C@H]2C[C@H](N(C)[C@@H](C(=O)O)C(C)C)C[C@@H]2c2cccc(F)c2)CC1 | 27.3 µM (active)
32 | Cc1ccc2ccccc2c1[N+](=O)[O-] | inactive
33 | Nc1ccc(F)cc1F | inactive
34 | Cc1cc(C)c(C)c(O)c1 | inactive
35 | CO[C@@H]1COCC[C@@H]1N[C@@H]1CC[C@@](C(=O)N2CCc3ncc(C(F)(F)F)cc3C2)(C(C)C)C1 | inactive
36 | O=C(O)c1ccccc1[N+](=O)[O-] | inactive
37 | CC1(COc2ccc(CC3SC(=O)NC3=O)cc2)CCCCC1 (stereo not given) | 23.7 µM (active)
38 | C1CCN(CN2CCCCC2)CC1 | inactive
39 | CC/C=C\CCO | inactive
40 | O=C(Cl)c1ccc(F)c(Cl)c1 | inactive
